AMA1 RON2 block: qHTS for Inhibitors of AMA1-RON; Towards Development of Antimalarial Drug Lead: Primary Screen | Potency, µM (titrated, usually from 58.2 µM), for the others: at the highest dose activity change, negative = inhibition, actives largely listed as inhibitors | 0.2% of 360,000 active | Plasmodium falciparum AMA1 (3D7) - RON2 peptide interaction | AlphaScreen AMA1-biotinylated RON2 peptide binding;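 also: potency is read from the fitted curve at half-maximal effect; 0% = vehicle wells and -100% = peptide control; nearly all actives have a fitted effect of over 45% in size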
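AMA1 (3D7) with his tag at 25 nM final met compounds first, then biotinylated RON2 peptide at 25 nM; detection used donor plus acceptor beads, 10 µg/mL apiece, read by AlphaScreen after 30 min at room temperature.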
Shiga inhibitor: A qHTS for Small Molecule Inhibitors of Shiga Toxin | inhibition, % at 38.7 µM | AID 2315, 2010 | 9.2% of 290,000 active | Vero cells, Shiga toxin protein synthesis inhibition reporter; in the data active = inhibition mostly above about 28%, no sharp cut-off; inactive = mostly below about 43%; also: 0% is about no effect
Pf growth 48h: Primary qHTS for delayed death inhibitors of the malarial parasite plastid, 48 hour incubation | P. falciparum luciferase growth in erythrocytes, 48 h | Potency, µM (doses to about 28.7 µM), inactives show at the top dose activity change, negative = inhibition, hits mostly inhibitors | AID 504832, 2011 | 5.9% of 310,000 active; also: potency is read from the fitted curve at half-maximal effect; % is scaled to controls: 0 for no effect and ±100 for the full control effect
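Here the parasites carry a stable luciferase gene and grow inside erythrocytes in Albumax-based RPMI medium with compound for one erythrocytic cycle. Activity is scored as loss of luminescent signal.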
Pf growth 96h: Primary qHTS for delayed death inhibitors of the malarial parasite plastid, 96 hour incubation; P. falciparum luciferase reporter growth, 96 h; Potency, µM (highest dose often 28.7 µM), without a hit: at the highest dose activity change, negative = inhibition, actives largely listed as inhibitors; 6.9% of 320,000 active; also: potency is read from the fitted curve at half-maximal effect; % is scaled to controls: 0 for no effect and ±100 for the full control effect
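Compounds incubated with erythrocytes infected by luciferase-expressing P. falciparum (2% hematocrit, 0.05% parasitemia final) for 96 hours, 37 C in 5% CO2. Growth inhibition scored as decreased luciferase luminescence.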
HCV inhibitor: qHTS Assay for Inhibitors of Hepatitis C Virus (HCV); 3.4% of 340,000 active; Huh7.5.1 HCVcc-Cre infection, luciferase reporter, 44 h; Potency, µM (doses to about 41.8 µM), for inactives: at the highest dose activity change, negative = inhibition, usual class: inhibitors; AID 651820, 2012; also: potency is read from the fitted curve at half-maximal effect; % is scaled to controls: 0 for no effect and ±100 for the full control effect
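Reporter virus HCVcc-Cre (~0.5 moi) infects cells exposed to compound; seeding density 1,000 cells/well with 4 h settling beforehand. Luminescence, 15 sec read, taken 44 h post-infection following a 15 min RT substrate incubation.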
Cycloheximide cs: Cycloheximide Counterscreen for Small Molecule Inhibitors of Shiga Toxin; AID 2314, 2010; cell reporter, cycloheximide protein synthesis inhibition counterscreen; max response, %; 12% of 300,000 active; in the data active = max response mostly above about 13%, no sharp cut-off; inactive = mostly below about 14%; also: read at 38.3 µM for the half of the compounds with a filed dose; 0% is about no effect
* = called active by the depositor; [ ] = dose if it differs, or a comment. The list is not random: actives were taken first. Their share in the collection is about 21%. Unless noted, calls follow the shape of the dose curve; as a rule, active = well fitted curve in the direction sought with a large enough effect; inconclusive = small, poorly fitted or top-dose-only effect, or another doubt; inactive = no such curve, though single readings can be large; an effect the other way counts as inactive or inconclusive.

`Cc1cc(NC(=O)CSc2ccc3nnc(-c4cccs4)n3n2)no1` gave AMA1 RON2 block 1%, Shiga inhibitor 22, Pf growth 96h 2.3µM*, HCV inhibitor -12% and Cycloheximide cs -2.
Oc1ccc(C23CCCC2C2(CCCC2)c2ccc(O)cc2O3)c(O)c1 (configuration not stated) was read as AMA1 RON2 block -2%, Pf growth 48h inconclusive, Pf growth 96h inconclusive and HCV inhibitor 10µM*.
Screening Cc1cn([C@H]2C[C@H](O)[C@@H](CCC(=O)NCc3ccccc3)O2)c(=O)[nH]c1=O returned AMA1 RON2 block 5% and HCV inhibitor 3.5µM*.
Cc1ccccc1CN1CCN(C(=O)CC(C)C)CC1 was read as AMA1 RON2 block 8%, Pf growth 48h 31%, Pf growth 96h 10µM*, HCV inhibitor -1% and Cycloheximide cs -2.
Screening COC(=O)c1sccc1NC(=O)c1ccc(C)o1 returned AMA1 RON2 block inconclusive, Shiga inhibitor -4, Pf growth 48h inconclusive, Pf growth 96h inconclusive, HCV inhibitor inconclusive and Cycloheximide cs 5.
Screening O=C(O)CCC1(CCC(=O)O)CCCC(CCC(=O)O)(CCC(=O)O)C1=O returned AMA1 RON2 block -15% and HCV inhibitor 8%.
CCc1nc(CN(C)C(=O)C2CCC(=O)N(CCc3cccc(F)c3)C2)no1 (configuration not stated) was read as AMA1 RON2 block 11%, Shiga inhibitor 33, Pf growth 48h 7%, Pf growth 96h 9%, HCV inhibitor -3% and Cycloheximide cs 22*.
For CN1CC(=O)N2C(c3ccc(Cl)cc3)c3[nH]c4ccccc4c3C[C@H]2C1=O (some centres not stated) the results were AMA1 RON2 block -10%, Shiga inhibitor -17, Pf growth 48h 8.3µM*, Pf growth 96h 13µM*, HCV inhibitor -6% and Cycloheximide cs -6.
Cc1ncoc1C(=O)N1CCCC(C(=O)c2ccc(-c3ccccc3)cc2)C1 (configuration not stated) was read as AMA1 RON2 block -9%, Shiga inhibitor 31, Pf growth 48h 12%, Pf growth 96h -2%, HCV inhibitor inconclusive and Cycloheximide cs 4.
Screening O=C(Nc1ccc(Br)cn1)c1ccc(Cl)s1 returned AMA1 RON2 block 3%, Shiga inhibitor 84*, Pf growth 48h 168%, Pf growth 96h 252%, HCV inhibitor inconclusive and Cycloheximide cs 54*.
Screening CN(C)Cc1csc(NC(=O)Nc2ccccc2C(C)(C)C)n1 returned AMA1 RON2 block 54%.
`c1ccc(OCCSc2nnnn2-c2ccccc2)cc1` gave AMA1 RON2 block 58%, Shiga inhibitor 55*, Pf growth 96h 192%, HCV inhibitor -22% and Cycloheximide cs 60*.
`CCCCCCC(O)(c1ccc(OC)cc1)C(CN1CCOCC1)c1ccccc1` (configuration not stated) gave AMA1 RON2 block 10%, Shiga inhibitor 21, Pf growth 48h 1.9µM*, Pf growth 96h 10µM*, HCV inhibitor inconclusive and Cycloheximide cs 8.
`CC[N+](CC)(CC#Cc1ccccc1)CC#Cc1ccccc1` gave AMA1 RON2 block -12%, Shiga inhibitor 15, Pf growth 48h 1.5µM*, Pf growth 96h inconclusive, HCV inhibitor -6% and Cycloheximide cs -2.
For CC(C)(CNC(=O)c1cccc(NS(=O)(=O)c2ccc(Br)cc2)c1)N1CCOCC1 the results were AMA1 RON2 block -5%, Shiga inhibitor -34, Pf growth 48h -1%, Pf growth 96h 0%, HCV inhibitor inconclusive and Cycloheximide cs -1.
`CCN1CCN(CC(=O)n2c3c(c4ccccc42)CC(C)CC3)CC1` (configuration not stated) gave AMA1 RON2 block -20%, Shiga inhibitor -9, Pf growth 48h inconclusive, HCV inhibitor 3.2µM* and Cycloheximide cs -3.
`CCCC(=O)Nc1ccc2nc(C)n(Cc3ccccc3Cl)c(=O)c2c1` gave AMA1 RON2 block 1%, Shiga inhibitor -4, Pf growth 48h inconclusive, Pf growth 96h -15%, HCV inhibitor inconclusive and Cycloheximide cs -3.
Screening O=C(NCCc1c[nH]c2ccccc12)c1cc(Cl)c2c(c1)OCO2 returned AMA1 RON2 block -10%, Shiga inhibitor 96*, Pf growth 48h 21%, Pf growth 96h 41%, HCV inhibitor inconclusive and Cycloheximide cs 48*.
`O=C(Cc1cccs1)Nc1ccc(NC(=O)c2ccco2)cc1` gave AMA1 RON2 block 11%, Shiga inhibitor 60*, Pf growth 48h 36%, HCV inhibitor -26% and Cycloheximide cs 24*.
`Cc1c(C(=O)N2CCCC(C)(C(=O)NS(=O)(=O)C3CC3)C2)oc2ccccc12` (configuration not stated) gave AMA1 RON2 block -1%.
CC[C@H](C)[C@H](NC(=O)[C@H](CCCNC(=N)N)NC(=O)[C@@H](NC(=O)[C@H](CCCNC(=N)N)NC(=O)[C@H](CCCCN)NC(=O)[C@H](CCCNC(=N)N)NC(=O)[C@@H](NC(=O)[C@H](CC(N)=O)NC(=O)[C@@H](N)CS)[C@@H](C)O)[C@@H](C)CC)C(=O)N[C@@H](CCC(N)=O)C(=O)N[C@@H](CCCNC(=N)N)C(=O)NCC(=O)N1CCC[C@H]1C(=O)NCC(=O)N[C@@H](CCCNC(=N)N)C(=O)N[C@@H](C)C(=O)N[C@@H](Cc1ccccc1)C(=O)N[C@H](C(=O)N[C@H](C(=O)N[C@H](C(=O)NCC(=O)N[C@@H](CCCCN)C(=O)O)[C@@H](C)CC)[C@@H](C)O)C(C)C was read as Shiga inhibitor -1 and Cycloheximide cs 9.
Screening Cc1n[nH]c(C)c1CN(C)C(=O)c1cc(COc2ccc(F)c(F)c2)on1 returned AMA1 RON2 block 3%, Shiga inhibitor 11, Pf growth 48h 25%, Pf growth 96h 3% and Cycloheximide cs 10.
CCOC(=O)c1c(NC(=O)COC(=O)c2ccc(Cl)nc2)sc(C)c1C was read as AMA1 RON2 block 0%.
For O=C(O)/C=C/c1ccc(S(=O)(=O)N2CCN(CCN3C(=O)C4C5C=CC(C5)C4C3=O)CC2)cc1 (configuration not stated) the results were AMA1 RON2 block 0%, Shiga inhibitor -4, Pf growth 48h inconclusive, Pf growth 96h 1.9µM*, HCV inhibitor -1% and Cycloheximide cs -4.
Screening O=C(O)c1cc(NCc2ccccc2)ccc1N1CCOCC1 returned AMA1 RON2 block 4%, Shiga inhibitor -24, Pf growth 96h -4%, HCV inhibitor 19% and Cycloheximide cs -4.
c1ccc(Nc2scc(-c3ccccc3)[n+]2Cc2ccco2)cc1 was read as AMA1 RON2 block inconclusive, Shiga inhibitor 158*, Pf growth 48h 129%, Pf growth 96h -69%, HCV inhibitor inconclusive and Cycloheximide cs 52*.
Screening Cc1ccc(Nc2nc(N)nc(CSc3nccn3C)n2)cc1 returned AMA1 RON2 block -19%, Shiga inhibitor 69*, Pf growth 48h 133%, HCV inhibitor 4% and Cycloheximide cs 52*.
Screening COc1ccc2c(CC(=O)Nc3ncc(C)s3)coc2c1 returned AMA1 RON2 block 16%, Shiga inhibitor 86*, Pf growth 48h 49%, Pf growth 96h 113%, HCV inhibitor inconclusive and Cycloheximide cs 33*.
`Cc1cccc(N(CC(=O)NC(C)C)C(=O)CCC(=O)Nc2nccs2)c1` gave AMA1 RON2 block 2%, Shiga inhibitor -3, Pf growth 48h 9.3µM*, Pf growth 96h inconclusive, HCV inhibitor -4% and Cycloheximide cs -1.
